HCV inh: qHTS Assay for Inhibitors of Hepatitis C Virus (HCV). Huh7.5.1 HCVcc-Cre infection, luciferase reporter, 44 h. Potency, µM (doses to about 41.8 µM), usual class: inhibitors. 340,000 compounds, 3.4% hits
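HCVcc-Cre virus at an moi near 0.5 was added right after compound to cells cultured 4 h from seeding (1,000 cells/well). Luciferase activity was determined 44 h later, 15 min after substrate addition at RT.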
FMDV inh: High Throughput Screening for Foot and Mouth Disease Virus Antivirals | FMDV antiviral cell-based qHTS | Potency, µM (highest dose often 57.9 µM), actives largely listed as inhibitors | 410,000 compounds, 1.2% hits | AID 1159524, 2015; calls by dose curve; tested in HEK293T cells; also: read-out not given here; nearly all actives have a fitted effect of over 45% in size
HCMV antiviral: qHTS Assay for inhibitors of the human cytomegalovirus (HCMV); HFF cells, HCMV-luciferase reporter, 72 h; hits give low values; activity change, negative = inhibition, % at 57.5 µM; 410,000 compounds, 4.5% hits; in the data active = activity change below about -60%; inconclusive = no clear call, values can overlap the other calls; inactive = above about -39%
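Human foreskin fibroblasts infected with luciferase-reporter HCMV at MOI 1 PFU/cell, compounds at two doses. Luciferase measured 72 h post infection; normalized to buffer-only basal and Salinomycin (10uM) controls.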
AmpC inh no detg: qHTS Inhibitors of AmpC Beta-Lactamase (assay without detergent); AID 485341, 2010; 330,000 compounds, 0.52% hits; AmpC nitrocefin hydrolysis, absorbance 480 nm, 0.0001% Triton; Potency, µM (highest dose often 57.1 µM), most hits filed as inhibitors; also: nearly all actives have a fitted effect of over 20% in size
Target sequence (P00811 whole entry, looked up): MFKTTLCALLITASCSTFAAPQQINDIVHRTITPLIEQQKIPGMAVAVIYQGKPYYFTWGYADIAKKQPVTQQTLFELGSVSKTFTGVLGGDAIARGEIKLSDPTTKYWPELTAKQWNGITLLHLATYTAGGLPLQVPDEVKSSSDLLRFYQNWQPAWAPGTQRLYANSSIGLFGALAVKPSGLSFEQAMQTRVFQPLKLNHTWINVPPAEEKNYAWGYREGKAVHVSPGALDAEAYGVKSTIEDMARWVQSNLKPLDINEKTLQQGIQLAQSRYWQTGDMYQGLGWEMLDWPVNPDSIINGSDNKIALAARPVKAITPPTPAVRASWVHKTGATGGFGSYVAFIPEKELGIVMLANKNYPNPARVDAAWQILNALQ
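20 mM phosphate pH 7.0 + 0.01% (detergent screen) or 0.0001% Triton X-100; 5.3 nM AmpC reagent; cpd preinc 15 min RT; nitrocefin (800 uM stock) to start; A480 q20 s × 4 min; Activity was normalised to no-enzyme and no-compound control wells.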
AmpC detergent: qHTS Inhibitors of AmpC Beta-Lactamase (assay with detergent). 370,000 compounds, 0.041% hits. AmpC hydrolysis of nitrocefin, absorbance 480 nm, 0.01% Triton. Potency, µM (doses to about 114 µM), hits mostly inhibitors. P00811; also: nearly all actives have a fitted effect of over 25% in size
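20 mM phosphate pH 7.0 + 0.01% (detergent screen) or 0.0001% Triton X-100; 5.3 nM AmpC reagent; cpd preinc 15 min RT; nitrocefin (800 uM stock) to start; A480 q20 s × 4 min; Activity was normalised to no-enzyme and no-compound control wells.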
Numbers stand for hits; – = inactive; ? = inconclusive; · = not tested or not shown; ! = not active in a repeat; [ ] = dose if it differs, or a comment. The list is not random: actives were taken first. Their share in the collection is about 7.3%. Unless noted, calls follow the shape of the dose curve; as a rule, active = well fitted curve in the direction sought with a large enough effect; inconclusive = small, poorly fitted or top-dose-only effect, or another doubt; inactive = no such curve, though single readings can be large; an effect the other way counts as inactive or inconclusive.

SMILES | HCV inh | FMDV inh | HCMV antiviral | AmpC inh no detg | AmpC detergent
CCN1CCN(C(=O)CSc2nc3c(c(=O)n(C)c(=O)n3C)n2C)CC1 | – | – | – | – | –
CC1(c2nnc(-c3cccc(Cl)c3)o2)CC(c2cccc([N+](=O)[O-])c2)=NO1 (stereo not drawn) | 7.9µM | – | – | – | –
O=C(Nc1ccccc1Cl)c1ccc(-n2cccn2)c([N+](=O)[O-])c1 | – | – | – | – | –
COc1ccccc1NS(=O)(=O)c1cc(NC(=O)Nc2ccc(Cl)cc2Cl)ccc1N1CCCCC1 | ? | – | -62 | – | –
Cc1cccnc1-c1cccc2c1OC(CNC(=O)C1CCCc3c1[nH]c1ccccc31)C2 (stereo not drawn) | · | – | · | · | ·
COC(=O)[C@@H]1CCCN1Cc1ccc2c(c1)CN(Cc1coc3ccc(C)cc3c1=O)CCO2 | · | – | · | · | ·
Cc1ccc(NC(=S)N(CCCN2CCOCC2)Cc2ccco2)cc1Cl | – | – | – | – | –
COc1ccc(CCC(=O)N2CCc3c([nH]c4ccccc34)C2c2ccc(F)cc2)cc1 (stereo not drawn) | · | – | -80 | · | –
O=C(c1ccco1)N1N=C(c2cccs2)CC1c1ccccc1O (stereo not drawn) | – | ? | -68 | ? | –
Brc1cc(Br)c2ncnc(N3CCCCC3)c2c1 | ? | ? | -104 | – | ?
CCn1nc(NC(=O)c2cccs2)c2cc3ccccc3nc21 | 25µM | – | – | – | –
O=C(CN1Cc2ccccc2OC(c2ccsc2)C1)NCc1ccc2c(c1)OCO2 (stereo not drawn) | · | – | · | · | ·
COc1ccccc1CSc1nc2n(n1)C(c1ccccc1)C(C(=O)Nc1ccc(C)cc1)=C(C)N2 (stereo not drawn) | · | – | – | · | –
CCOc1ccc(NC(=O)CSc2n[nH]c(N)n2)c([N+](=O)[O-])c1 | – | – | – | – | –
O=C(CCSc1nc(-c2ccco2)cc(C(F)(F)F)n1)NCc1ccccn1 | 11µM | – | – | – | –
Cc1ccc(NC(=O)c2c(NC(=O)C(F)(F)F)sc3c2CCCCC3)cc1 | · | ? | -99.7 | · | –
C[C@H](NC(=O)c1nc[nH]c1C(=O)N1CCNCC1)C(=O)OC(C)(C)C | – | – | -65 | – | ?
CCn1c(SCC(=O)N2CCCc3ccccc32)nc2c(c1=O)SC(C)C2 (stereo not drawn) | ? | – | – | – | –
CCCc1nc(SCC(=O)N2CCC(Cc3ccccc3)CC2)c2c(=O)n(C)c(=O)n(C)c2n1 | 10µM! | ? | – | 3.55µM | ?
CCCCN1C(=O)C(CC(=O)NCc2cccc3ccccc23)CC(C(=O)N(C(C)C)C(C)C)=C1C (stereo not drawn) | · | – | – | · | ·
Cc1nc(N2CCCC2)c2ccsc2n1 | 14.1µM | – | – | – | ?
Cc1nc(N2CCCCC2C)c2c(C)c(C(=O)Nc3cccc(C(F)(F)F)c3)sc2n1 (stereo not drawn) | ? | ? | – | – | –
CN(CC(=O)Nc1cc(S(=O)(=O)N2CCCC2)ccc1Cl)Cc1ccc2c(c1)OCO2 | 6.3µM | – | ? | – | –
CCOC(=O)/C=C1/N(C)c2ccccc2C1(C)C | – | – | – | – | –
COc1cc(/C=N/Nc2nc(Nc3ccc(C)cc3)nc(-n3nc(C)cc3C)n2)cc(OC)c1OC | ? | – | – | – | –
SMILES | HCV inh | FMDV inh | HCMV antiviral | AmpC inh no detg | AmpC detergent
CCC(=O)N1CCc2cc(Br)cc(S(=O)(=O)NCCN3CCCCC3CC)c21 (stereo not drawn) | 2.5µM | – | – | – | –
COc1cc(NC(=O)c2cc(S(=O)(=O)N3CCC(C)CC3)cn2C)cc(OC)c1OC | · | – | -102 | · | –
Cc1onc(-c2ccccc2Cl)c1C(=O)Nc1cccc2cccnc12 | 7.1µM | ? | -99 | – | ?
COc1ccc(OCC(=O)N2CCN(S(=O)(=O)c3ccc(Cl)s3)CC2)cc1 | – | – | – | – | –
CCOC(=O)c1c(NC(N)=O)sc(C)c1C | 0.89µM | – | – | – | –
COc1cc(C(=O)OCC(=O)N2c3ccccc3NC(=O)C2(C)C)ccc1OCC(C)C | 6.3µM | ? | – | – | –
C(=N\Nc1ncnc2sc3c(c12)CCC3)/c1ccncc1 | ? | ? | ? | – | ?
COc1ccc(S(=O)(=O)N2CCCCC2)cc1NC(=O)Cc1ccc(Br)cc1 | – | – | – | · | ·
OC1CCN(Cc2ccc3c(c2)CN(Cc2ccc(Oc4ncccn4)cc2)CCO3)CC1 | · | – | · | · | ·
O=C(c1ccccc1)N1CC(=O)N2[C@H](CO)[C@@H](c3ccc(Br)cc3)[C@@H]2C1 | · | · | – | · | ·
Cc1ccc(S(=O)(=O)CCC(=O)N2CCN(c3ccc([N+](=O)[O-])cc3)CC2)cc1 | 13µM | ? | – | – | –
CC(=O)N1CCc2c(sc(NC(=O)C3COc4ccccc4O3)c2C(N)=O)C1 (stereo not drawn) | ? | – | – | – | –
O=C1CC(/C=C/c2ccc(Cl)cc2)=Nc2ccccc2N1 | ? | – | -91.3 | – | –
Cc1cc(N2CCN(C)CC2)nc2ccc(NC(=S)NCCN3CCc4ccccc4C3)cc12 | 11.2µM | – | ? | – | –
Cc1cccc(C)c1NS(=O)(=O)c1cc2c3c(c1)CCN3C(=O)CC2 | – | – | – | – | –
COc1ccc(OCCCC(=O)Nc2ccc(S(=O)(=O)N3CCOCC3)cc2)cc1 | ? | ? | – | – | –
CC(C)C[C@H](NC(=O)OC(C)(C)C)c1nnc(SCc2ccccc2)o1 | – | – | – | – | –
C/C(O)=c1/ccc2cccc3nc(C)nc1c23 | ? | · | -79 | – | –
CCN1/C(=C/c2ccc3cc(C)ccc3[n+]2C)Sc2ccc3sccc3c21 | ? | – | -96 | – | –
CCN1CCN(c2ccc(S(=O)(=O)N3CCOCC3)cc2NC(=O)C(C)Oc2ccc(F)cc2)CC1 (stereo not drawn) | – | – | – | – | –
COc1ccc(CN=C2NN=C(c3ccc(Cl)cc3)CS2)cc1 | – | – | – | – | –
Cc1cc(N2CCN(C(=O)OC(C)(C)C)C[C@H]2C)ccc1N1CC[C@@H](O)C1 | · | · | – | · | ·
O=C(Nc1nc(-c2ccccn2)cs1)C1COc2ccccc2O1 (stereo not drawn) | 35.5µM | – | -83.5 | – | –
COc1ccc(NC(=O)COc2ccccc2F)cc1S(=O)(=O)N1CCCCC1 | ? | – | – | – | ?

Compound activity: PubChem BioAssay, National Center for Advancing Translational Sciences (NCATS)
